# HT1080-NT tox: kills 2HG-producing HT-1080-NT fibrosarcoma cells | 360,000 compounds, 1.6% hits | AID 686970 | HT-1080-NT fibrosarcoma viability, CellTiter-Glo ATP luminescence, 48 h | Potency, µM (highest dose often 46.1 µM), for the others: at the highest dose activity, negative = less viability, hits mostly cytotoxic;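 note: NT is the 2HG producing partner of a matched IDH1 knockdown line; 0% = DMSO-treated cells and -100% = media-only wells without cells; nearly all actives have a fitted effect of over 55% in size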
#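 Fibrosarcoma NT cells, 750 per well in 5% FBS RPMI, were exposed to compound for 48 hours. Viability: CellTiter-Glo luminescence.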
# HT1080 IDH1KD tx: toxicity to HT-1080 IDH1 knockdown cells (counter line); HT-1080 IDH1 knockdown viability, ATP luminescence, 48 h; Potency, µM (top dose mostly 46.1 µM), for the others: at the top dose activity, negative = toxicity, most hits filed as cytotoxic; 360,000 compounds, 2% hits;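 note: 0% = DMSO wells and -100% = cell-free medium wells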
#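 CellTiter-Glo luminescence after 48 h compound exposure at 37 degrees C of IDH1-knockdown HT-1080 cells in 5% FBS RPMI. %Activity scaled between DMSO wells and cell-free media wells, with curves fitted and assigned curve classes.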
# ATXN2 expr inh: reduces ATXN2 reporter expression in HEK-293 cells; HEK-293 ATXN2-luciferase reporter, luminescence, 24 h; Potency, µM (doses to about 57 µM), without a hit: top-dose activity change, negative = inhibition, actives largely listed as inhibitors; 360,000 compounds, 0.72% hits; note: % is set by controls: 0 for no effect and ±100 for the full control effect; nearly all actives have a fitted effect of over 55% in size
#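 ATXN2-luciferase reporter cells (luciferase flanked by upstream and downstream ATXN2 gene portions) were treated 24 h at 37 °C with compounds at up to 57 uM. SteadyGlo luminescence gave expression; GF-AFC fluorescence gave viability.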
# KB-3-1 cytotox: kills parental KB-3-1 adenocarcinoma cells. KB-3-1 viability, CellTiter-Glo ATP luminescence, 72 h. 400,000 compounds, 1.4% hits. Potency, µM (titrated, usually from 46.1 µM), hits mostly cytotoxic; note: % is set by controls: 0 for no effect and ±100 for the full control effect; nearly all actives have a fitted effect of over 60% in size
#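 Cytotoxicity measured as CellTiter-Glo luminescence after 72 h at 37 C. Compound titrations were pinned onto drug-naive KB-3-1 parental adenocarcinoma cells grown in DMEM with 10% FBS, and normalized data fitted to concentration-response curves.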
# KB-V1 cytotox: KB-V1 MDR subline cytotoxicity | KB-V1 MDR cells viability, CellTiter-Glo, 72 h | Potency, µM (doses to about 46.1 µM), hits mostly cytotoxic | 400,000 compounds, 3.4% hits; note: % is set by controls: 0 for no effect and ±100 for the full control effect; nearly all actives have a fitted effect of over 60% in size
#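 KB-V1 cells (P-gp-expressing MDR subline of KB-3-1) in phenol-red-free DMEM with 10% FBS were exposed to library compounds over a concentration series for 72 h at 37 degrees C. Viability read by CellTiter-Glo luminescence; concentration-effect curves fitted after normalization.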
# S2 tox: viability counter-screen for ATXN expression inhibitors; S2 cells (HEK-293 line with an ATXN2-luciferase reporter) viability, CellTiter-Fluor protease fluorescence, 24 h; Potency, µM (titrated, usually from 56.7 µM), actives largely listed as cytotoxic; 400,000 compounds, 0.49% hits; note: nearly all actives have a fitted effect of over 40% in size
# The depositor's hits bear a star; i = inactive; u = inconclusive; x = not tested or not shown. Shown are actives, neighbours in structure and some others; about 6.2% of the full set was active somewhere. Calls come from the whole dose curve; as a rule, active = well fitted curve in the direction sought with a large enough effect; inconclusive = small, poorly fitted or top-dose-only effect, or another doubt; inactive = no such curve, though single readings can be large; an effect the other way counts as inactive or inconclusive. Potency is the fitted concentration of half-maximal effect.
SMILES,HT1080-NT tox,HT1080 IDH1KD tx,ATXN2 expr inh,KB-3-1 cytotox,KB-V1 cytotox,S2 tox
Nc1ccc(N(c2ccccc2)c2ccc(N)cc2)cc1,16.4µM*,20.6µM*,u,u,u,i
O=C(NCc1ccc(N2CCCC2=O)cc1)c1cnccn1,9.7%,3.9%,0.5%,i,i,u
COc1ccc(NC(=O)Cc2c(C(=O)O)[nH]c3ccccc23)cc1OC,x,x,11.6%,i,i,i
CCCCOC(=O)c1ccc(NC(=O)/C(C#N)=C/c2ccc(C)o2)cc1,x,x,5.0%,i,i,i
CCC(Sc1nnc(-c2ccc(F)cc2)c(-c2ccc(F)cc2)n1)C(=O)NC1CCCC1 (centres undefined),x,x,x,i,i,x
COC(=O)c1ccc(C(=O)OC)c(NC(=S)N2CCC(C)CC2)c1,8.1%,8.4%,1.3%,i,16.4µM*,i
C/C(Cl)=C\Cn1c(O)c(N=NC(N)=S)c2ccccc21,-29.6%,-24.3%,23.8µM*,u,9.2µM*,x
O=C(Cn1c(=O)n(-c2ccccc2)c(=O)c2c3c(sc21)CCCC3)Nc1cccc(F)c1,x,x,2.1%,i,i,u
O=C(CSc1ccsc1[N+](=O)[O-])NCc1ccccc1,3.5%,-6.7%,88.0%,5.8µM*,u,i
CCOc1ccc(CNC(=O)CCS(=O)(=O)c2cc3c4c(c2)CCN4C(=O)CC3)cc1,x,x,0.4%,i,i,i
CCN(CC)c1ccc(CNCCCSc2nnnn2C)cc1,x,x,-17.2%,i,i,i
O=C(Nc1ccccc1Cl)N1CCN(c2ccc3nnc(-c4ccc(F)cc4)n3n2)CC1,-1.8%,-9.4%,-23.4%,i,i,i
CCN1C(=O)/C(=C2\C=Cc3cc(C)ccc3N2CC)OC1=S,17.8%,10.8%,2.8%,i,i,i
C=CCn1c(O)c(N=NC(=S)Nc2cccc(C)c2)c2ccccc21,-6.2%,u,u,u,2.91µM*,i
Cc1ncsc1C(=O)NCc1ccc(N2CCCC2=O)cc1,6.4%,0.6%,-1.9%,i,16.4µM*,i
CC[N+]1(CC(=O)c2ccc(Cl)cc2)CCCCC1,x,x,x,i,i,x
Cc1cccc(NC(=O)c2ccc(-n3cccn3)c([N+](=O)[O-])c2)c1,15.3%,-0.2%,3.1%,i,i,i
O=C1N=c2ccccc2=C1c1sc(=S)n(-c2ccc(O)cc2)c1O,-3.8%,-12.5%,-7.9%,i,i,i
COc1ccc(Cl)cc1NC(=O)c1ccc2c(c1)CCN2S(C)(=O)=O,x,x,-5.6%,i,i,i
Cc1oc(-c2cccc(Cl)c2)nc1CN1CCCC(C(=O)NC(C)c2ccc3c(c2)OCCO3)C1 (centres undefined),u,16.4µM*,u,u,25.9µM*,u
C/C(=N\NC(=O)c1ccccc1)c1c(C)[nH]n(-c2ccccc2)c1=O,-18.9%,u,u,u,i,u
COc1ccc(NS(=O)(=O)c2ccc(NC(=O)c3ccccn3)cc2)cc1,-2.9%,-4.9%,-12.7%,i,i,i
COc1ccc2c(=O)c3c(=O)n(Cc4ccco4)c(C(C)C)nc3oc2c1,2.7%,-9.2%,-11.5%,i,20.6µM*,i
Cc1ccccc1Cc1c(C)nc2c(C(=O)N3CCN(Cc4ccc5c(c4)OCO5)CC3)cnn2c1C,-4.2%,u,-11.5%,i,8.2µM*,i
O=c1ccc2cc(S(=O)(=O)Nc3ccc(F)c(Cl)c3)ccc2[nH]1,x,x,0.7%,i,i,i
SMILES,HT1080-NT tox,HT1080 IDH1KD tx,ATXN2 expr inh,KB-3-1 cytotox,KB-V1 cytotox,S2 tox
CO[C@H]1C=CO[C@@]2(C)Oc3c(C)c(O)c4c(O)c(c5c(c4c3C2=O)NC2(CCN(CC(C)C)CC2)N=5)=NC(=O)C(C)=CC=C[C@H](C)[C@H](O)[C@@H](C)[C@@H](O)[C@@H](C)[C@H](OC(C)=O)[C@H]1C,x,x,-9.6%,x,x,x
CCOc1cc(C)c(C(C)C)cc1S(=O)(=O)n1cnc(C)c1,u,11.6µM*,-18.2%,u,u,i
CN(Cc1ccco1)C(=O)c1cc(NC(=O)C2CCC2)c2c(c1)nc(-c1ccncc1)n2C,x,x,x,x,x,i
O=C(Nc1ccccc1)C1=C(c2ccccc2)S(=O)(=O)CCS1(=O)=O,23.1µM*,3.26µM*,5.62µM*,u,i,8.91µM*
C/C(=N/Nc1nc(-c2ccccc2)cc(-c2ccc(F)cc2)n1)c1cccc(N)c1,u,u,-15.7%,u,5.17µM*,i
CCOC(=O)c1ccc(NC(=O)CC2C(=O)N(c3ccc(F)cc3)C(=O)N2Cc2ccc(C)cc2)cc1 (centres undefined),x,x,u,i,i,u
O=C1NC(Cc2ccc(O)cc2)c2nc3cc(Cl)ccc3c(=O)n2-c2cc3ccccc3cc21 (centres undefined),23.1µM*,16.4µM*,u,u,u,u
Cc1ccc(NC(=S)N2CCN(CCN3C(=O)c4cccc5cccc(c45)C3=O)CC2)cc1,-19.4%,-2.7%,-7.7%,i,14.6µM*,i
O=C(Nc1ccccc1N1CCOCC1)c1ccc([N+](=O)[O-])o1,-3.3%,0.8%,-25.8%,i,u,u
CC(=O)CSc1nc(-c2ccccc2)[nH]c1S(=O)(=O)c1ccc(C)cc1,x,x,7.6%,i,i,u
O=C1CSC2(C(=O)N(Cc3ccccc3F)c3ccccc32)N1c1cccc(C(F)(F)F)c1 (centres undefined),x,x,u,18.4µM*,8.2µM*,i
O=C(CSc1nnc(NC(=O)c2ccco2)s1)NC1CCCCC1,2.1%,-1.9%,4.4%,i,23.1µM*,i
N#Cc1cnc2cc(-c3ccccc3)nn2c1N,u,u,39.4%,u,2.59µM*,i
Cc1ccccc1/C=C\c1nc2ccccc2c(=O)[nH]1,16.4µM*,16.4µM*,-37.6%,u,u,i

# Compound activity: PubChem BioAssay, National Center for Advancing Translational Sciences (NCATS)
